# Among all 5,500 compounds or so, about 2,000 (36%) were called active. Inconclusive results (about 18%) are left out. The list shows a part of the results. A number with no mark means an inactive call. No stated cut-off is given here; in the data, active means normalized growth mostly below about 0.91 (no sharp cut-off); inconclusive means no clear call, values can overlap the other calls; inactive means mostly above about 0.92.
# Experiment: chemical genetic growth profiling, strain panel (AID 1159580);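 further: tested at 20 µM; growth read once vehicle control cultures reached saturation at 30 °C; 1 = growth at the plate median or of vehicle wells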
# Details: S. cerevisiae deletion strains, growth OD
# [1] = locus YAR019C, strain CDC15, stronger effect = lower value
# [2] = locus YBL105C, strain PKC1, stronger effect = lower value
# [3] = locus YBR135W, strain CKS1, stronger effect = lower value
# [4] = locus YBR136W, strain MEC1, stronger effect = lower value
# [5] = locus YBR160W, strain CDC28, stronger effect = lower value
# [6] = locus YDL017W, strain CDC7, stronger effect = lower value
# [7] = locus YDL028C, strain MPS1, stronger effect = lower value
# [8] = locus YDL101C, strain DUN1, stronger effect = lower value
# [9] = locus YDL108W, strain KIN28, stronger effect = lower value
# [10] = locus YDL132W, strain cdc53, stronger effect = lower value
# [11] = locus YDL214C, strain PRR2, stronger effect = lower value
# [12] = locus YDR052C, strain DBF4, stronger effect = lower value
# [13] = locus YDR054C, strain cdc34, stronger effect = lower value
# [14] = locus YDR226W, strain ADK1, stronger effect = lower value
# [15] = locus YDR477W, strain SNF1, stronger effect = lower value
# [16] = locus YER123W, strain YCK3, stronger effect = lower value
# [17] = locus YER133W, strain GLC7, stronger effect = lower value
# [18] = locus YFL009W, strain cdc4, stronger effect = lower value
# [19] = locus YFR003C, strain YPI1, stronger effect = lower value
# [20] = locus YFR019W, strain FAB1, stronger effect = lower value
# [21] = locus YFR028C, strain CDC14, stronger effect = lower value
# [22] = locus YGR040W, strain KSS1, stronger effect = lower value
# [23] = locus YGR052W, strain FMP48, stronger effect = lower value
# [24] = locus YGR092W, strain DBF2, stronger effect = lower value
# [25] = locus YHR030C, strain SLT2, stronger effect = lower value
# [26] = locus YHR079C, strain IRE1, stronger effect = lower value
# [27] = locus YHR082C, strain KSP1, stronger effect = lower value
# [28] = locus YHR205W, strain SCH9, stronger effect = lower value
# [29] = locus YIL147C, strain SLN1, stronger effect = lower value
# [30] = locus YJL095W, strain BCK1, stronger effect = lower value
# [31] = locus YJL128C, strain PBS2, stronger effect = lower value
# [32] = locus YJL157C, strain FAR1, stronger effect = lower value
# [33] = locus YJR016C, strain ILV3, stronger effect = lower value
# [34] = locus YJR066W, strain TOR1 (second series), stronger effect = lower value
# [35] = locus YJR066W, strain TOR1, stronger effect = lower value
# [36] = locus YKL048C, strain ELM1, stronger effect = lower value
# [37] = locus YKL067W, strain YNK1, stronger effect = lower value
# [38] = locus YKL193C, strain SDS22, stronger effect = lower value
# [39] = locus YKL203C, strain TOR2, stronger effect = lower value
# [40] = locus YLR113W, strain HOG1, stronger effect = lower value
# [41] = locus YLR133W, strain CKI1, stronger effect = lower value
# [42] = locus YLR403W, strain SFP1, stronger effect = lower value
# [43] = locus YML070W, strain DAK1, stronger effect = lower value
# [44] = locus YMR001C, strain CDC5, stronger effect = lower value
# [45] = locus YMR205C, strain PFK2 (second series), stronger effect = lower value
# [46] = locus YMR277W, strain FCP1, stronger effect = lower value
# [47] = locus YNL006W, strain LST8, stronger effect = lower value
# [48] = locus YNL020C, strain ARK1, stronger effect = lower value
# [49] = locus YNL183C, strain NPR1, stronger effect = lower value
# [50] = locus YNL207W, strain RIO2, stronger effect = lower value
# [51] = locus YNL222W, strain SSU72, stronger effect = lower value
# [52] = locus YNL307C, strain MCK1 (second series), stronger effect = lower value
# [53] = locus YOL136C, strain PFK27, stronger effect = lower value
# [54] = locus YOR061W, strain CKA2, stronger effect = lower value
# [55] = locus YOR119C, strain RIO1, stronger effect = lower value
# [56] = locus YOR231W, strain MKK1, stronger effect = lower value
# [57] = locus YOR329C, strain SCD5, stronger effect = lower value
# [58] = locus YPL031C, strain PHO85, stronger effect = lower value
# [59] = locus YPL153C, strain RAD53, stronger effect = lower value
# [60] = locus YPL204W, strain HRR25, stronger effect = lower value
# [61] = locus YPL209C, strain IPL1, stronger effect = lower value
# [62] = locus YPL256C, strain CLN2, stronger effect = lower value
# [63] = locus YPR025C, strain CCL1, stronger effect = lower value
# [64] = locus YPR106W, strain ISR1, stronger effect = lower value
# [65] = locus YPR111W, strain DBF20, stronger effect = lower value
# [66] = strain NNK1, stronger effect = lower value
# [67] = strain TSCII, stronger effect = lower value
structure (smiles),measurement,setting,value
CC(O)(CNCc1ccc(Cl)cc1)CSc1ccccc1Cl (stereo not drawn),normalized growth,[1],0.977
same,normalized growth,[2],0.984
same,normalized growth,[3],0.99
same,normalized growth,[4],0.975
same,normalized growth,[5],0.998
same,normalized growth,[6],0.992
same,normalized growth,[7],0.972
same,normalized growth,[8],0.985
same,normalized growth,[9],0.987
same,normalized growth,[10],0.994
same,normalized growth,[11],0.959
same,normalized growth,[12],1
same,normalized growth,[13],0.988
same,normalized growth,[14],0.98
same,normalized growth,[15],0.952
same,normalized growth,[16],0.862
same,normalized growth,[17],0.952
same,normalized growth,[18],0.99
same,normalized growth,"locus YFL029C, strain CAK1, stronger effect = lower value",0.962
same,normalized growth,[19],0.986
same,normalized growth,[20],0.9
same,normalized growth,[21],0.985
same,normalized growth,[22],0.927
same,normalized growth,[23],1.08
same,normalized growth,[24],0.796
same,normalized growth,[25],0.938
same,normalized growth,[26],1
same,normalized growth,[27],1.03
same,normalized growth,[28],1.02
same,normalized growth,[29],0.978
same,normalized growth,[30],1.02
same,normalized growth,[31],1
same,normalized growth,[32],0.973
same,normalized growth,[33],0.991
same,normalized growth,[34],0.875
same,normalized growth,[35],0.998
same,normalized growth,[36],0.98
same,normalized growth,[37],0.971
same,normalized growth,"locus YKL101W, strain HSL1, stronger effect = lower value",0.963
same,normalized growth,[38],0.985
same,normalized growth,[39],0.981
same,normalized growth,[40],1.07
same,normalized growth,[41],0.976
same,normalized growth,[42],0.963
same,normalized growth,[43],0.974
same,normalized growth,[44],0.982
same,normalized growth,[45],0.977
same,normalized growth,[46],0.99
same,normalized growth,[47],0.997
same,normalized growth,[48],0.991
same,normalized growth,"locus YNL161W, strain CBK1, stronger effect = lower value",0.991
same,normalized growth,[49],1.02
same,normalized growth,[50],0.994
same,normalized growth,[51],0.985
same,normalized growth,[52],0.897
same,normalized growth,"locus YOL078W, strain AVO1, stronger effect = lower value",0.99
same,normalized growth,[53],0.975
same,normalized growth,[54],0.964
same,normalized growth,[55],0.928
same,normalized growth,[56],1.02
same,normalized growth,[57],0.992
same,normalized growth,[58],0.955
same,normalized growth,[59],0.951
same,normalized growth,[60],0.923
same,normalized growth,[61],0.984
same,normalized growth,[62],1.01
same,normalized growth,[63],0.988
same,normalized growth,[64],1
same,normalized growth,[65],0.998
same,normalized growth,[66],1
same,normalized growth,[67],0.987
N#CCC(=O)c1cccc(CSc2ccccc2Cl)c1,normalized growth,[1],0.896
same,normalized growth,[2],0.944
same,normalized growth,[3],0.954
same,normalized growth,[4],0.967
same,normalized growth,[5],0.971
same,normalized growth,[6],0.982
same,normalized growth,[7],0.972
same,normalized growth,[8],0.974
same,normalized growth,[9],0.966
same,normalized growth,[10],0.977
same,normalized growth,[11],0.617 (active)
same,normalized growth,[12],0.976
same,normalized growth,[13],0.987
same,normalized growth,[14],0.964
same,normalized growth,[15],0.417 (active)
same,normalized growth,[16],0.243 (active)
same,normalized growth,[17],0.639 (active)
same,normalized growth,[18],0.983
same,normalized growth,[19],0.982
same,normalized growth,[20],0.31 (active)
same,normalized growth,[21],0.965
same,normalized growth,[22],0.456 (active)
same,normalized growth,[23],0.473 (active)
same,normalized growth,[24],1.03
same,normalized growth,[25],0.114 (active)
same,normalized growth,[26],0.209 (active)
same,normalized growth,[27],0.293 (active)
same,normalized growth,[28],0.992
same,normalized growth,[29],0.968
same,normalized growth,[30],0.213 (active)
same,normalized growth,[31],1.04
same,normalized growth,[32],0.42 (active)
same,normalized growth,[33],0.987
same,normalized growth,[34],0.313 (active)
same,normalized growth,[35],0.353 (active)
same,normalized growth,[36],0.937
same,normalized growth,[37],0.59 (active)
same,normalized growth,[38],0.978
same,normalized growth,[39],0.529 (active)
same,normalized growth,[40],0.56 (active)
same,normalized growth,[41],0.512 (active)
same,normalized growth,[42],1
same,normalized growth,[43],0.405 (active)
same,normalized growth,[44],0.976
same,normalized growth,[45],0.812
same,normalized growth,[46],0.973
same,normalized growth,[47],0.319 (active)
same,normalized growth,[48],0.437 (active)
same,normalized growth,[49],0.584
same,normalized growth,[50],0.966
same,normalized growth,[51],0.961
same,normalized growth,[52],1.04
same,normalized growth,[53],0.382 (active)
same,normalized growth,[54],0.553 (active)
same,normalized growth,[55],0.504 (active)
same,normalized growth,[56],0.43 (active)
same,normalized growth,[57],0.969
same,normalized growth,[58],0.189 (active)
same,normalized growth,[59],0.21 (active)
same,normalized growth,[60],0.162 (active)
same,normalized growth,[61],0.966
same,normalized growth,[62],0.343 (active)
same,normalized growth,[63],0.972
same,normalized growth,[64],0.996
same,normalized growth,[65],0.968
same,normalized growth,[66],0.971
same,normalized growth,[67],0.973
